PubChem BioAssay (NCI)
This is part of a sample that, as a whole, favours compounds with a hit. Of some 83,000 tested, about 20% had one in any assay.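 Compound tested at a single concentration for 48 hours in 96-well plates; a percent growth value below 10 was scored as active.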 Active and inactive are the calls of the source.

Experiments:
Experiment in all cases: NCI-60 one-dose screen, 48 h (100 = growth as untreated, 0 = no growth, -100 = all killed)
Settings in all cases: 10 µM unless noted
NCI-H23 lung = system: NCI-H23 lung
NCI-H226 lung = system: NCI-H226 lung
NCI-H322M lung = system: NCI-H322M lung
HOP-62 NSCLC = system: HOP-62 NSCLC
NCI-H460 lung = system: NCI-H460 lung
HOP-92 NSCLC = system: HOP-92 NSCLC
NCI-H522 lung = system: NCI-H522 lung
A549/ATCC NSCLC = system: A549/ATCC NSCLC
786-0 renal = system: 786-0 renal
COLO 205 colon = system: COLO 205 colon

Measured: growth

C=C1C(=O)O[C@H]2[C@H]1CC/C(COC(=O)NCC(C)c1ccc(CC(C)C)cc1)=C\CC[C@@]1(C)O[C@@H]21 (stereo not given in full)
active: HOP-92 NSCLC -33.3% | NCI-H522 lung -64.1% | 786-0 renal -87.7% | COLO 205 colon -50.3%
inactive: NCI-H23 lung 30.7% | NCI-H226 lung 61.4% | NCI-H322M lung 87% | HOP-62 NSCLC 82.2% | NCI-H460 lung 19.7% | A549/ATCC NSCLC 73%

CCOC(=O)C1=C(CCl)NC(=O)NC1c1ccc2c(c1)OCO2 (stereo not given)
inactive: NCI-H23 lung 48.3% | NCI-H226 lung 88.5% | NCI-H322M lung 88.1% | HOP-62 NSCLC 53.8% | NCI-H460 lung 76.9% | HOP-92 NSCLC 60.1% | A549/ATCC NSCLC 66.1% | 786-0 renal 43.2% | COLO 205 colon 75.6%
active: NCI-H522 lung -42.3%

COc1ccc(/C=C/C(=O)Nc2cc(/C=C\c3cc(OC)c(OC)c(OC)c3)cc(OC)c2OC)cc1OC
inactive: NCI-H226 lung 37.6% | NCI-H322M lung 42.3% | HOP-62 NSCLC 33.9% | NCI-H460 lung 17.5% | HOP-92 NSCLC 46.2% | A549/ATCC NSCLC 40% | 786-0 renal 23% | COLO 205 colon 11.2%
active: NCI-H23 lung 0.824% | NCI-H522 lung -21.3%

N#Cc1c(NCc2ccccc2I)sc2c1CCCCC2
inactive: NCI-H23 lung 87.5% | NCI-H226 lung 87.5% | NCI-H322M lung 89.9% | HOP-62 NSCLC 91.3% | NCI-H460 lung 96.7% | HOP-92 NSCLC 88.8% | NCI-H522 lung 86.7% | A549/ATCC NSCLC 85.7% | 786-0 renal 90% | COLO 205 colon 108%

COc1ccc(C(=O)c2nc3ccccc3n2CC(=O)c2ccc(F)cc2)cc1
inactive: NCI-H23 lung 88.4% | NCI-H226 lung 102% | NCI-H322M lung 99.8% | HOP-62 NSCLC 91.4% | NCI-H460 lung 108% | HOP-92 NSCLC 95.5% | NCI-H522 lung 35.6% | A549/ATCC NSCLC 98.2% | 786-0 renal 87.3% | COLO 205 colon 131%

O=C1c2ccccc2CCC12OC2c1cn(-c2ccccc2)nc1-c1ccc(Cl)cc1 (stereo not given)
inactive: NCI-H23 lung 103% | NCI-H226 lung 75.1% | NCI-H322M lung 99.6% | HOP-62 NSCLC 108% | NCI-H460 lung 58.9% | HOP-92 NSCLC 40.5% | NCI-H522 lung 87.1% | A549/ATCC NSCLC 92.7% | 786-0 renal 115% | COLO 205 colon 93.9%

CCCCCC(=O)Oc1ccc(/C(=C(\C)c2ccccc2)c2ccc(OCCN3CCCCC3)cc2)cc1
inactive: NCI-H23 lung 74.9% | NCI-H226 lung 93.5% | NCI-H322M lung 83.8% | HOP-62 NSCLC 87.7% | NCI-H460 lung 82.1% | HOP-92 NSCLC 91.2% | NCI-H522 lung 70.1% | A549/ATCC NSCLC 77.5% | 786-0 renal 69.9% | COLO 205 colon 34.4%

N#Cc1c(NC(=O)NCc2ccccc2)sc2c1CCCC2
active: NCI-H460 lung 2.62%
inactive: NCI-H23 lung 29% | NCI-H226 lung 29.5% | NCI-H322M lung 42.2% | HOP-62 NSCLC 40.2% | HOP-92 NSCLC 42% | NCI-H522 lung 21.9% | A549/ATCC NSCLC 28.5% | 786-0 renal 35.6% | COLO 205 colon 10.1%

CCCCC[n+]1ccc(SCC(=O)N(C)c2ccc(Oc3ccccc3)cc2)c2ccccc21
inactive: NCI-H23 lung 90.3% | NCI-H226 lung 106% | NCI-H322M lung 107% | HOP-62 NSCLC 115% | NCI-H460 lung 107% | HOP-92 NSCLC 99.9% | NCI-H522 lung 63.3% | A549/ATCC NSCLC 96.2% | 786-0 renal 102% | COLO 205 colon 20.9%

CC(C)=CCC[C@](C)(O)[C@H]1CC[C@]2(C)[C@@H]1CC[C@@H]1[C@@]3(C)C/C(=C/c4ccccc4)C(=O)C(C)(C)[C@@H]3CC[C@]12C
inactive: NCI-H23 lung 84.7% | NCI-H226 lung 93.7% | NCI-H322M lung 93.7% | HOP-62 NSCLC 92.2% | NCI-H460 lung 91.1% | HOP-92 NSCLC 78.8% | NCI-H522 lung 77.9% | A549/ATCC NSCLC 85.1% | 786-0 renal 92.2% | COLO 205 colon 99.9%

Cc1ccc(NC(=O)c2cc(-c3nc4ccccc4s3)c(=O)n(NS(=O)(=O)c3ccc(Cl)cc3)c2N)cc1
inactive: NCI-H23 lung 102% | NCI-H226 lung 80.6% | NCI-H322M lung 97.8% | HOP-62 NSCLC 106% | NCI-H460 lung 105% | HOP-92 NSCLC 103% | NCI-H522 lung 94.4% | A549/ATCC NSCLC 100% | 786-0 renal 101% | COLO 205 colon 114%

COc1cc(C=O)ccc1OC1OC(COC(C)=O)C(OC(C)=O)C(OC(C)=O)C1OC(C)=O (stereo not given)
inactive: NCI-H23 lung 102% | NCI-H226 lung 93.8% | NCI-H322M lung 120% | HOP-62 NSCLC 94% | NCI-H460 lung 104% | HOP-92 NSCLC 88.7% | NCI-H522 lung 104% | A549/ATCC NSCLC 94.8% | 786-0 renal 105% | COLO 205 colon 98.7%

CCC(=O)Oc1ccc(/C(=C(\C)c2ccccc2)c2ccc(OCCN3CCCCC3)cc2)cc1
inactive: NCI-H23 lung 75.1% | NCI-H226 lung 82.9% | NCI-H322M lung 82% | HOP-62 NSCLC 76% | NCI-H460 lung 72% | HOP-92 NSCLC 86.5% | NCI-H522 lung 74.4% | A549/ATCC NSCLC 71.1% | 786-0 renal 67.3% | COLO 205 colon 32.7%

COc1cc2c(-c3cc4c(cc3CNCCc3ccc5c(c3)OCO5)OCO4)cccc2c(OC)c1O
inactive: NCI-H23 lung 80.5% | NCI-H226 lung 92.2% | NCI-H322M lung 84.6% | HOP-62 NSCLC 70.9% | NCI-H460 lung 91.2% | HOP-92 NSCLC 66.4% | NCI-H522 lung 79.1% | A549/ATCC NSCLC 92.3% | 786-0 renal 90.1% | COLO 205 colon 117%

Cc1ccc(-c2[nH][nH]c(=O)c2-c2nc3ccccc3s2)cc1
inactive: NCI-H23 lung 96.2% | NCI-H226 lung 95.1% | NCI-H322M lung 105% | HOP-62 NSCLC 99.2% | NCI-H460 lung 105% | HOP-92 NSCLC 105% | NCI-H522 lung 89.2% | A549/ATCC NSCLC 107% | 786-0 renal 101% | COLO 205 colon 106%

COc1cc(/C=N/NC(=O)c2cnn3c2NC(c2ccccc2)C3)ccc1OCc1ccccc1 (stereo not given)
inactive: NCI-H23 lung 32.8% | NCI-H226 lung 40.2% | NCI-H322M lung 28.6% | NCI-H522 lung 19.1%
active: HOP-62 NSCLC -1.18% | NCI-H460 lung -54% | HOP-92 NSCLC 7.9% | A549/ATCC NSCLC -29.8% | 786-0 renal 0.422% | COLO 205 colon -2.34%

Cc1cc2nc3c4ccc(Br)cc4n(CCN(C)C)c3nc2cc1C
active: NCI-H226 lung 1.57% | NCI-H460 lung 2.47% | NCI-H522 lung -1.24% | A549/ATCC NSCLC 5.41% | COLO 205 colon -8%
inactive: NCI-H23 lung 14.8% | NCI-H322M lung 18.9% | HOP-62 NSCLC 16% | HOP-92 NSCLC 34.8% | 786-0 renal 23.2%

CN1CCN(c2ccc(NC3=C(Cl)C(=O)c4ncccc4C3=O)cc2C(F)(F)F)CC1
inactive: NCI-H23 lung 58.7% | NCI-H226 lung 102% | NCI-H322M lung 98% | HOP-62 NSCLC 114% | NCI-H460 lung 101% | A549/ATCC NSCLC 104% | 786-0 renal 82.6%
active: HOP-92 NSCLC -76.4% | NCI-H522 lung -49.8% | COLO 205 colon -16.7%

CCOc1cccc(-c2nc(N)nc(Nc3ccccc3SSc3ccccc3Nc3nc(N)nc(-c4cccc(OCC)c4)n3)n2)c1
inactive: NCI-H23 lung 43.8% | NCI-H226 lung 68% | NCI-H322M lung 85.1% | NCI-H460 lung 35.6% | HOP-92 NSCLC 97.2% | NCI-H522 lung 90.8% | 786-0 renal 84.9% | COLO 205 colon 109%
active: HOP-62 NSCLC -0.309% | A549/ATCC NSCLC -10.8%

O=C(Nc1ccc(NC(=O)c2cc(=O)[nH]c3ccccc23)cc1)Nc1cccc(Cl)c1
inactive: NCI-H23 lung 87.9% | NCI-H226 lung 70% | NCI-H322M lung 80.2% | HOP-62 NSCLC 66.2% | NCI-H460 lung 86.3% | HOP-92 NSCLC 81.1% | NCI-H522 lung 84.6% | A549/ATCC NSCLC 93.5% | 786-0 renal 98.3% | COLO 205 colon 90.1%

N#Cc1cccc(-c2ccc3c(c2)NC(=O)/C3=C\c2ccc[nH]2)c1
active: COLO 205 colon 3.47%
inactive: NCI-H23 lung 34.2% | NCI-H226 lung 41.6% | NCI-H322M lung 45.5% | HOP-62 NSCLC 62.7% | NCI-H460 lung 22.4% | HOP-92 NSCLC 56.7% | NCI-H522 lung 28.7% | A549/ATCC NSCLC 86.5% | 786-0 renal 74.5%

CCSCC1CC(O)(c2ccccc2)CC(c2ccc(F)cc2)O1 (stereo not given)
active: NCI-H460 lung -30.9% | HOP-92 NSCLC -9.6% | 786-0 renal -23.7% | COLO 205 colon -94.8%
inactive: NCI-H23 lung 26.6% | NCI-H226 lung 24.6% | NCI-H322M lung 45.4% | HOP-62 NSCLC 26.2% | NCI-H522 lung 53.9% | A549/ATCC NSCLC 20.7%

COc1cc(-c2cc(-c3ccc(N(C)C)cc3)nc(N3CCOCC3)c2C#N)cc(OC)c1OC
inactive: NCI-H23 lung 60% | NCI-H226 lung 19.9% | NCI-H322M lung 35.8% | NCI-H460 lung 15.2% | A549/ATCC NSCLC 26.9% | COLO 205 colon 19.9%
active: HOP-62 NSCLC -36.8% | HOP-92 NSCLC 4.13% | NCI-H522 lung 0.156% | 786-0 renal -38.5%

N#C/C(=C\c1ccc(Cl)cc1)n1nnc2cc(F)c(F)cc21
inactive: NCI-H23 lung 30% | NCI-H226 lung 83.8% | NCI-H322M lung 33.9% | HOP-62 NSCLC 59.1% | A549/ATCC NSCLC 32.8% | 786-0 renal 14.7%
active: NCI-H460 lung -22.2% | HOP-92 NSCLC 5.41% | NCI-H522 lung 3.72% | COLO 205 colon 8.61%

CCCCN1C=CCN(CCCC)C1
inactive: NCI-H23 lung 65.4% | NCI-H226 lung 82.9% | NCI-H322M lung 75% | HOP-62 NSCLC 84.1% | NCI-H460 lung 50.1% | HOP-92 NSCLC 50.2% | NCI-H522 lung 47.7% | A549/ATCC NSCLC 66.7% | 786-0 renal 73.9% | COLO 205 colon 30.4%

CCOc1ccc(/C=N/Nc2cc(C)nc3ccc(Br)cc23)cc1
inactive: NCI-H23 lung 82.2% | NCI-H226 lung 92.7% | NCI-H322M lung 93.5% | HOP-62 NSCLC 96.5% | NCI-H460 lung 87.2% | HOP-92 NSCLC 57.5% | NCI-H522 lung 97.7% | A549/ATCC NSCLC 82% | 786-0 renal 96.1% | COLO 205 colon 96.2%
